# Measurements reported in the supplement of paper PMC8728848.
# Shown is part of a subset that was picked to be rich in the strongest signals.
# B1: Regenerating Gene I (Homo sapiens), P05451 (protein)
# chain: MAQTSSYFMLISCLMFLSQSQGQEAQTELPQARISCPEGTNAYRSYCYYFNEDRETWVDADLYCQNMNSGNLVSVLTQAEGAFVASLIKESGTDDFNVWIGLHDPKKNRRWHWSSGSLVSYKSWGIGAPSSVNPGYCVSLTSSTGFQKWKDVPCEDKFSFVCKFKN
# B2: LKPARMA (Neurospora crassa) (protein)
# chain: MSFHVTAEDARRIEVRDNRTILFARLRREDGEWNDASYELDQIIGNNDGHFQWGGGQNFTETAEDIRFHPKEGAAEQPILRARLRDCNGEFHDRDVNLTEIVENVNGEFQAKF
# Legend:
# Experiment in all cases: glycan array binding signal (z-score within array); higher = stronger binding
# Settings in all cases: glycan notation: IUPAC condensed, linker removed
# Fuc(a1-2)Gal(b1-3)GlcNAc = target: Fuc(a1-2)Gal(b1-3)GlcNAc
# Outline: (§1)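 Columns mapping to the same glycan were averaged after glycan names were converted to IUPAC-condensed notation. The data come from 3228 arrays in the Consortium for Functional Glycomics database, limited to those with an available protein sequence. Binding is reported as a within-array Z-score averaged across arrays of one protein sequence and across linkers.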
# [1] = target: Fuc(a1-2)[GalNAc(a1-3)]Gal(b1-3)GlcNAc
# Outline: as §1
# [2] = target: Fuc(a1-3)[GalNAc(b1-4)]GlcNAc
# Outline: as §1
# Gal(a1-4)Gal(b1-4)Glc = target: Gal(a1-4)Gal(b1-4)Glc
# Outline: as §1
# Gal(a1-4)GlcNAc = target: Gal(a1-4)GlcNAc
# Outline: as §1
# [3] = target: Gal(b1-3)GlcNAc(b1-3)Gal(b1-4)GlcNAc
# Outline: as §1
# [4] = target: Gal(b1-3)[Fuc(a1-4)]GlcNAc(b1-3)Gal(b1-3)[Fuc(a1-4)]GlcNAc
# Outline: as §1
# [5] = target: Gal(b1-4)GlcNAc(a1-6)Gal(b1-4)GlcNAc
# Outline: as §1
# Gal3S(b1-4)Glc = target: Gal3S(b1-4)Glc
# Outline: as §1
# Gal4S(b1-4)GlcNAc = target: Gal4S(b1-4)GlcNAc
# Outline: as §1
# GalNAc(a1-3)GalNAc = target: GalNAc(a1-3)GalNAc
# Outline: as §1
# Glc(a1-6)Glc(a1-6)Glc = target: Glc(a1-6)Glc(a1-6)Glc
# Outline: as §1
# GlcA(b1-3)GlcNAc = target: GlcA(b1-3)GlcNAc
# Outline: as §1
# [6] = target: GlcNAc(b1-2)Gal(b1-3)GalNAc
# Outline: as §1
# GlcNAc(b1-3)Gal = target: GlcNAc(b1-3)Gal
# Outline: as §1
# [7] = target: GlcNAc(b1-4)Gal(b1-4)GlcNAc
# Outline: as §1
# [8] = target: GlcNAc(b1-4)[GlcNAc(b1-6)]GalNAc
# Outline: as §1
# GlcNAc3Prop(b1-4)GlcNAc = target: GlcNAc3Prop(b1-4)GlcNAc
# Outline: as §1
# Man(a1-3)[Man(a1-6)]Man = target: Man(a1-3)[Man(a1-6)]Man
# Outline: as §1
# [9] = target: Man(a1-3)[Man(a1-6)]Man(a1-6)[Man(a1-2)Man(a1-3)]Man(b1-4)GlcNAc(b1-4)GlcNAc
# Outline: as §1
# [10] = target: Neu5Ac(a2-3)Gal(b1-3)GlcNAc6S
# Outline: as §1
# [11] = target: Neu5Ac(a2-3)Gal(b1-3)[Fuc(a1-4)]GlcNAc(b1-3)Gal(b1-4)[Fuc(a1-3)]GlcNAc
# Outline: as §1
# [12] = target: Neu5Ac(a2-3)Gal(b1-4)[Fuc(a1-3)]GlcNAc(b1-6)[Gal(b1-3)]GalNAc
# Outline: as §1
# [13] = target: Neu5Ac(a2-6)Gal(b1-4)GlcNAc(b1-2)Man(a1-3)[GlcNAc(b1-2)Man(a1-6)]Man(b1-4)GlcNAc(b1-4)GlcNAc
# Outline: as §1
# [14] = target: Neu5Ac(a2-6)Gal(b1-4)GlcNAc(b1-2)Man(a1-3)[Neu5Ac(a2-6)Gal(b1-4)GlcNAc(b1-2)Man(a1-6)]Man(b1-4)GlcNAc(b1-4)GlcNAc
# Outline: as §1
# [15] = target: Neu5Ac(a2-6)Gal(b1-4)GlcNAc(b1-2)Man(a1-6)[Gal(b1-4)GlcNAc(b1-2)Man(a1-3)]Man(b1-4)GlcNAc(b1-4)GlcNAc
# Outline: as §1
# [16] = target: Neu5Ac(a2-6)Gal(b1-4)GlcNAc(b1-3)Gal(b1-4)[Fuc(a1-3)]GlcNAc(b1-3)Gal(b1-4)[Fuc(a1-3)]GlcNAc
# Outline: as §1
# [17] = target: Neu5Ac(a2-8)Neu5Ac(a2-8)Neu5Ac(a2-3)Gal(b1-4)Glc
# Outline: as §1
# [18] = target: Fuc(a1-3)[Gal(b1-4)]GlcNAc(b1-4)Gal(b1-4)[Fuc(a1-3)]GlcNAc
# Outline: as §1
# [19] = target: Gal(b1-3)GlcNAc(b1-3)Gal(b1-4)Glc
# Outline: as §1
# [20] = target: Gal(b1-3)[Fuc(a1-4)]GlcNAc
# Outline: as §1
# [21] = target: Gal(b1-3)[Neu5Ac(a2-6)]GalNAc
# Outline: as §1
# [22] = target: Gal(b1-3)[Neu5Ac(a2-6)]GlcNAc(b1-6)Gal(b1-4)Glc
# Outline: as §1
# [23] = target: Gal(b1-3)[Neu5Ac(b2-6)]GalNAc
# Outline: as §1
# [24] = target: Gal(b1-4)GalNAc(a1-3)[Fuc(a1-2)]Gal(b1-4)GlcNAc
# Outline: as §1
# [25] = target: Gal(b1-4)GlcNAc(b1-6)Gal(b1-4)GlcNAc(b1-6)GalNAc
# Outline: as §1
# Gal6S(b1-4)Glc = target: Gal6S(b1-4)Glc
# Outline: as §1
# Glc(b1-6)Glc = target: Glc(b1-6)Glc
# Outline: as §1
# [26] = target: GlcNAc(b1-2)Man(a1-3)[GlcNAc(b1-2)Man(a1-6)]Man(b1-4)GlcNAc(b1-4)GlcNAc
# Outline: as §1
# [27] = target: Neu5Ac(a2-3)Gal(b1-4)GlcNAc(b1-3)Gal(b1-4)GlcNAc
# Outline: as §1
# [28] = target: Neu5Ac(a2-3)Gal(b1-4)[Fuc(a1-3)]GlcNAc(b1-3)Gal(b1-4)[Fuc(a1-3)]GlcNAc(b1-3)Gal(b1-4)[Fuc(a1-3)]GlcNAc
# Outline: as §1
# [29] = target: Neu5Ac(a2-6)GalNAc(b1-4)GlcNAc
# Outline: as §1
# [30] = target: Neu5Ac(a2-8)Neu5Ac(a2-8)Neu5Ac(a2-8)Neu5Ac(a2-3)[GalNAc(b1-4)]Gal(b1-4)Glc
# Outline: as §1
binder,measurement,setting,value
B1,glycan array binding signal (z-score),Fuc(a1-2)Gal(b1-3)GlcNAc,0.417
same,glycan array binding signal (z-score),[1],-0.479
same,glycan array binding signal (z-score),[2],0.315
same,glycan array binding signal (z-score),Gal(a1-4)Gal(b1-4)Glc,3.58
same,glycan array binding signal (z-score),Gal(a1-4)GlcNAc,0.102
same,glycan array binding signal (z-score),[3],-0.537
same,glycan array binding signal (z-score),[4],-0.396
same,glycan array binding signal (z-score),[5],0.071
same,glycan array binding signal (z-score),Gal3S(b1-4)Glc,0.272
same,glycan array binding signal (z-score),Gal4S(b1-4)GlcNAc,0.291
same,glycan array binding signal (z-score),GalNAc(a1-3)GalNAc,-0.588
same,glycan array binding signal (z-score),Glc(a1-6)Glc(a1-6)Glc,-0.118
same,glycan array binding signal (z-score),GlcA(b1-3)GlcNAc,0.836
same,glycan array binding signal (z-score),[6],-0.206
same,glycan array binding signal (z-score),GlcNAc(b1-3)Gal,-0.215
same,glycan array binding signal (z-score),[7],2.18
same,glycan array binding signal (z-score),[8],1.91
same,glycan array binding signal (z-score),GlcNAc3Prop(b1-4)GlcNAc,-0.533
same,glycan array binding signal (z-score),Man(a1-3)[Man(a1-6)]Man,7.74
same,glycan array binding signal (z-score),[9],-0.594
same,glycan array binding signal (z-score),[10],-0.09
same,glycan array binding signal (z-score),[11],5.84
same,glycan array binding signal (z-score),[12],-0.128
same,glycan array binding signal (z-score),[13],-0.412
same,glycan array binding signal (z-score),[14],-0.473
same,glycan array binding signal (z-score),[15],-0.33
same,glycan array binding signal (z-score),[16],-0.304
same,glycan array binding signal (z-score),[17],-0.596
B2,glycan array binding signal (z-score),Fuc(a1-2)Gal(b1-3)GlcNAc,-0.25
same,glycan array binding signal (z-score),[18],-0.077
same,glycan array binding signal (z-score),[19],4.93
same,glycan array binding signal (z-score),[3],-0.249
same,glycan array binding signal (z-score),[20],-0.251
same,glycan array binding signal (z-score),[21],-0.234
same,glycan array binding signal (z-score),[22],5.09
same,glycan array binding signal (z-score),[23],-0.251
same,glycan array binding signal (z-score),[24],-0.149
same,glycan array binding signal (z-score),[25],-0.252
same,glycan array binding signal (z-score),Gal6S(b1-4)Glc,-0.252
same,glycan array binding signal (z-score),Glc(a1-6)Glc(a1-6)Glc,7.12
same,glycan array binding signal (z-score),Glc(b1-6)Glc,6.76
same,glycan array binding signal (z-score),[26],-0.251
same,glycan array binding signal (z-score),[27],-0.235
same,glycan array binding signal (z-score),[28],-0.212
same,glycan array binding signal (z-score),[29],-0.252
same,glycan array binding signal (z-score),[30],-0.248
